# Results published in the supplement of paper PMC12282887.
# ± gives the standard deviation of the averaged measurements.
# Tests used:
# Assay in all cases: promoter activity interaction Z-score (Lux/OD deviation from empty-vector control); higher = stronger promoter induction by the compound
# [1] = test system: E. coli BW25113 acrABp lux reporter
# In short: (§1)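 E. coli BW25113 (wild type or marA, soxS or rob deletion) carrying low-copy luxCDABE promoter reporters grew in 40 µl LB Lennox in 384-well plates at 37°C. Each compound was tested at four 1:2 dilutions in biological duplicates. OD600 and luminescence were read every 30 min for 12 h. Areas were taken over 0–8 h (wild type) or 1–9 h (mutants), and wells below 10% of median growth area were removed. The score is the Z-transformed residual of growth-normalised luminescence fitted against the empty-vector control.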
# [2] = test system: E. coli BW25113 micFp lux reporter
# In short: as §1
# [3] = test system: E. coli BW25113 ompFp lux reporter
# In short: as §1
# [4] = test system: E. coli BW25113 robp lux reporter
# In short: as §1
# [5] = test system: E. coli BW25113 soxSp lux reporter
# In short: as §1
# [6] = test system: E. coli BW25113 tolCp lux reporter
# In short: as §1
# [7] = 19.1 µg/ml, genetic background: wild type
# [8] = 19.1 µg/ml, genetic background: ΔmarA
# [9] = 19.1 µg/ml, genetic background: Δrob
# [10] = 19.1 µg/ml, genetic background: ΔsoxS
# [11] = 38.3 µg/ml, genetic background: wild type
# [12] = 38.3 µg/ml, genetic background: ΔmarA
# [13] = 38.3 µg/ml, genetic background: Δrob
# [14] = 38.3 µg/ml, genetic background: ΔsoxS
# [15] = 76.6 µg/ml, genetic background: wild type
# [16] = 76.6 µg/ml, genetic background: ΔmarA
# [17] = 76.6 µg/ml, genetic background: Δrob
# [18] = 76.6 µg/ml, genetic background: ΔsoxS
# [19] = 153.1 µg/ml, genetic background: wild type
# [20] = 153.1 µg/ml, genetic background: ΔmarA
# [21] = 153.1 µg/ml, genetic background: Δrob
# [22] = 153.1 µg/ml, genetic background: ΔsoxS
smiles,measurement,setting,value
Nc1ccc(C(=O)O)c(O)c1 [4-Aminosalicylic acid],promoter activity interaction Z-score,[1]; [7],-0.149 ± 0.057
same,promoter activity interaction Z-score,[1]; [8],-0.463 ± 0.94
same,promoter activity interaction Z-score,[1]; [9],-0.0648 ± 0.1
same,promoter activity interaction Z-score,[1]; [10],0.0906 ± 0.23
same,promoter activity interaction Z-score,[1]; [11],-0.194 ± 0.071
same,promoter activity interaction Z-score,[1]; [12],-0.226 ± 0.02
same,promoter activity interaction Z-score,[1]; [13],0.179 ± 0.24
same,promoter activity interaction Z-score,[1]; [14],0.221 ± 0.28
same,promoter activity interaction Z-score,[1]; [15],-0.276 ± 0.035
same,promoter activity interaction Z-score,[1]; [16],-0.0192 ± 0.31
same,promoter activity interaction Z-score,[1]; [17],-0.218 ± 0.18
same,promoter activity interaction Z-score,[1]; [18],-0.00319 ± 0.25
same,promoter activity interaction Z-score,[1]; [19],-0.212 ± 0.19
same,promoter activity interaction Z-score,[1]; [20],0.164 ± 0.025
same,promoter activity interaction Z-score,[1]; [21],0.0189 ± 0.39
same,promoter activity interaction Z-score,[1]; [22],0.952 ± 1.3
same,promoter activity interaction Z-score,[2]; [7],0.127 ± 0.069
same,promoter activity interaction Z-score,[2]; [8],0.157 ± 0.12
same,promoter activity interaction Z-score,[2]; [9],0.223 ± 0.068
same,promoter activity interaction Z-score,[2]; [10],0.335 ± 0.24
same,promoter activity interaction Z-score,[2]; [11],0.103 ± 0.31
same,promoter activity interaction Z-score,[2]; [12],0.0571 ± 0.12
same,promoter activity interaction Z-score,[2]; [13],0.346 ± 0.16
same,promoter activity interaction Z-score,[2]; [14],0.348 ± 0.31
same,promoter activity interaction Z-score,[2]; [15],0.399 ± 0.11
same,promoter activity interaction Z-score,[2]; [16],0.312 ± 0.014
same,promoter activity interaction Z-score,[2]; [17],0.842 ± 0.12
same,promoter activity interaction Z-score,[2]; [18],0.567 ± 0.32
same,promoter activity interaction Z-score,[2]; [19],0.955 ± 0.34
same,promoter activity interaction Z-score,[2]; [20],0.278 ± 0.066
same,promoter activity interaction Z-score,[2]; [21],1.89 ± 0.16
same,promoter activity interaction Z-score,[2]; [22],2.24 ± 0.04
same,promoter activity interaction Z-score,[3]; [7],-0.191 ± 0.28
same,promoter activity interaction Z-score,[3]; [8],-0.0337 ± 0.042
same,promoter activity interaction Z-score,[3]; [9],0.485 ± 0.12
same,promoter activity interaction Z-score,[3]; [10],0.498 ± 0.63
same,promoter activity interaction Z-score,[3]; [11],-0.538 ± 0.33
same,promoter activity interaction Z-score,[3]; [12],0.43 ± 0.48
same,promoter activity interaction Z-score,[3]; [13],0.92 ± 0.71
same,promoter activity interaction Z-score,[3]; [14],0.203 ± 0.35
same,promoter activity interaction Z-score,[3]; [15],-0.751 ± 0.39
same,promoter activity interaction Z-score,[3]; [16],-0.414 ± 0.39
same,promoter activity interaction Z-score,[3]; [17],-0.49 ± 0.65
same,promoter activity interaction Z-score,[3]; [18],-0.5 ± 0.67
same,promoter activity interaction Z-score,[3]; [19],-0.516 ± 0.52
same,promoter activity interaction Z-score,[3]; [20],0.0436 ± 0.35
same,promoter activity interaction Z-score,[3]; [21],0.0977 ± 1
same,promoter activity interaction Z-score,[3]; [22],0.625 ± 1.1
same,promoter activity interaction Z-score,[4]; [7],-0.222 ± 0.014
same,promoter activity interaction Z-score,[4]; [8],-0.199 ± 0.69
same,promoter activity interaction Z-score,[4]; [9],-0.314 ± 0.28
same,promoter activity interaction Z-score,[4]; [10],-0.201 ± 0.76
same,promoter activity interaction Z-score,[4]; [11],-0.158 ± 0.15
same,promoter activity interaction Z-score,[4]; [12],0.308 ± 0.07
same,promoter activity interaction Z-score,[4]; [13],0.333 ± 0.35
same,promoter activity interaction Z-score,[4]; [14],0.11 ± 0.31
same,promoter activity interaction Z-score,[4]; [15],-0.0528 ± 0.63
same,promoter activity interaction Z-score,[4]; [16],-0.845 ± 0.11
same,promoter activity interaction Z-score,[4]; [17],-0.29 ± 0.49
same,promoter activity interaction Z-score,[4]; [18],-0.381 ± 0.64
same,promoter activity interaction Z-score,[4]; [19],-0.356 ± 0.24
same,promoter activity interaction Z-score,[4]; [20],0.439 ± 0.5
same,promoter activity interaction Z-score,[4]; [21],-0.252 ± 0.99
same,promoter activity interaction Z-score,[4]; [22],0.0401 ± 0.42
same,promoter activity interaction Z-score,[5]; [7],0.0858 ± 0.3
same,promoter activity interaction Z-score,[5]; [8],0.563 ± 0.097
same,promoter activity interaction Z-score,[5]; [9],0.674 ± 0.079
same,promoter activity interaction Z-score,[5]; [10],0.458 ± 0.71
same,promoter activity interaction Z-score,[5]; [11],-0.0504 ± 0.074
same,promoter activity interaction Z-score,[5]; [12],0.547 ± 0.088
same,promoter activity interaction Z-score,[5]; [13],0.688 ± 0.15
same,promoter activity interaction Z-score,[5]; [14],0.377 ± 0.54
same,promoter activity interaction Z-score,[5]; [15],0.102 ± 0.028
same,promoter activity interaction Z-score,[5]; [16],0.199 ± 0.076
same,promoter activity interaction Z-score,[5]; [17],0.581 ± 0.14
same,promoter activity interaction Z-score,[5]; [18],0.29 ± 0.88
same,promoter activity interaction Z-score,[5]; [19],-0.173 ± 0.12
same,promoter activity interaction Z-score,[5]; [20],0.349 ± 0.045
same,promoter activity interaction Z-score,[5]; [21],0.403 ± 0.16
same,promoter activity interaction Z-score,[5]; [22],0.259 ± 0.95
same,promoter activity interaction Z-score,[6]; [7],-0.487 ± 1.9
same,promoter activity interaction Z-score,[6]; [8],-1.05 ± 0.26
same,promoter activity interaction Z-score,[6]; [9],1.71 ± 2
same,promoter activity interaction Z-score,[6]; [10],-0.0483 ± 0.2
same,promoter activity interaction Z-score,[6]; [11],-0.154 ± 1.3
same,promoter activity interaction Z-score,[6]; [12],-0.0748 ± 0.1
same,promoter activity interaction Z-score,[6]; [13],0.149 ± 0.17
same,promoter activity interaction Z-score,[6]; [14],0.687 ± 1.6
same,promoter activity interaction Z-score,[6]; [15],-0.119 ± 0.018
same,promoter activity interaction Z-score,[6]; [16],-0.241 ± 0.77
same,promoter activity interaction Z-score,[6]; [17],1.64 ± 0.41
same,promoter activity interaction Z-score,[6]; [18],-0.423 ± 0.15
same,promoter activity interaction Z-score,[6]; [19],0.606 ± 0.32
same,promoter activity interaction Z-score,[6]; [20],0.0837 ± 0.18
same,promoter activity interaction Z-score,[6]; [21],0.207 ± 0.77
same,promoter activity interaction Z-score,[6]; [22],1.76 ± 0.4
